50 compounds from ChEMBL document CHEMBL3988442, “University of Dundee, Small-Polar-MMV Screening Library” (2021) can be followed below.

Test [1] addresses T1, Aspartate--tRNA(Asp/Asn) ligase (Mycobacterium tuberculosis (strain ATCC 25618 / H37Rv)) (UniProt P9WFW3).
T1 sequence (whole entry): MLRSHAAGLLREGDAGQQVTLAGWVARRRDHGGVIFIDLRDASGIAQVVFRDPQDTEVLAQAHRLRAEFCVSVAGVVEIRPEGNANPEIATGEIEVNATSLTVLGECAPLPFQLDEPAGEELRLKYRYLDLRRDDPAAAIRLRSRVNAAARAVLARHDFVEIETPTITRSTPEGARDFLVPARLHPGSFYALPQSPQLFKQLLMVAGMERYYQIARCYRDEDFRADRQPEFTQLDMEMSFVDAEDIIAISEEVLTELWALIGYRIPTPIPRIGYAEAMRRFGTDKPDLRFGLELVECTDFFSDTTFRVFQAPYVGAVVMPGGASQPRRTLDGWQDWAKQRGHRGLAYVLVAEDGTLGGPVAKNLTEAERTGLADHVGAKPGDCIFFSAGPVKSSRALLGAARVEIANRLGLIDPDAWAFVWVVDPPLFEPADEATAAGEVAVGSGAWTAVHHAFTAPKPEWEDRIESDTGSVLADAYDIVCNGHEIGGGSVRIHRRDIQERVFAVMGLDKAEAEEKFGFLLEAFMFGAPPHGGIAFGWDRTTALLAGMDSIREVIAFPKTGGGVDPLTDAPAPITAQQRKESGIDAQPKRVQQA
In words: Assay for Asp RNA synthetase-1 from Mycobacterium tuberculosis. The class given is functional. The conditions noted are these: 30 µM. More on the design: scale not given: direction of the effect not stated beside the values.

Test [2] addresses Shiga toxin 2 (Escherichia coli O157:H7) (UniProt P09385+P09386). Kind of test: E. coli 0.157:H7 Shiga Toxin SOP - stx2 screening assay. It is filed as functional. More on the design: scale not given: direction of the effect not stated beside the values. Particulars: 30 µM.

Turning to `CCn1ccnc1CN1CCC(CNC(=O)c2ccc(C)nc2)C1` (stereo not given), the Percent Effect was -0.565% in test [1] and -34.1% in test [2].

With `Cc1cccc(CCC(=O)N2CCCC(c3cc(C(N)=O)[nH]n3)C2)c1` (stereo not given), the figures for the Percent Effect in test [1] and in test [2] were -0.161% and -10.2%, respectively.

In the case of `CC(C)c1nnc2n1CCN(C(=O)c1cccc(C(F)(F)F)c1)C2`, the Percent Effect is 0.896% in test [1] and -0.987% in test [2].

`CCC(C)(C)NC(=O)Cn1nc(C)nc1-c1cccc(C)c1`: the Percent Effect was determined as 1.4% in test [1] and 5.46% in test [2].

With `Cc1nc(CN2CCn3cc(CNC(=O)C4CCC4)nc3C2)cs1`, the Percent Effect is 11% in test [1] and -50.1% in test [2].

In the case of `Cc1noc(C(C)C)c1C(=O)NCCCOC(C)C`, the Percent Effect in test [1] was 2.01%; in test [2], -6.05%.

As to `Cc1ccc(C(=O)O)cc1S(=O)(=O)Nc1nn(-c2ccccc2)cc1C`, the Percent Effect in test [1] stood at 5.61%; in test [2], 3.87%.

With `COCC(=O)NCc1cc(=O)n2c(n1)CN(Cc1ccsc1)CCC2`, the Percent Effect in test [1] turned out to be 5.55%; in test [2], 10%.

With `CCn1c(N)nc2cc(C(=O)NCc3ccccc3Cl)cnc21`, the Percent Effect was 6.55% in test [1] and -1.88% in test [2].

On to `O=C(c1cccnc1-n1cncn1)N1CCc2ccccc2C1`, for which the Percent Effect in test [1] was -3.76%; in test [2], -9.55%.

As to `O=C(NCC1COCc2c(-c3cccnc3)nnn2C1)c1cccs1` (stereo not given), the Percent Effect is 9.59% in test [1] and -14.9% in test [2].

Turning to `Cc1ncc2c(n1)CCN(C(=O)Cc1c(C)noc1C)C2`, the Percent Effect in test [1] is -2.87%; in test [2], -13.9%.

As for `O=C(c1ccc(C2CCCO2)s1)N1Cc2ccccc2C1` (stereo not given), the Percent Effect is 0.948% in test [1] and -61.8% in test [2].

As to `O=C(NCCNc1ncccn1)C1CC(=O)N(CC(F)(F)F)C1` (stereo not given), the values for the Percent Effect in test [1] and in test [2] were -6.31% and 20.8%, respectively.

Take `CCc1ncnc2c1CCN(C(=O)Cc1ccccn1)CC2`: the Percent Effect in test [1] was -1.97%; in test [2] it was -18.4%.

`O=C(C1CCOCC1)N1CC[C@H]2C[C@@H](c3ccncn3)O[C@@H]2C1`: the Percent Effect in test [1] was 1.69%; in test [2], -27.6%.

As for `COC(=O)CS(=O)(=O)CCC(=O)N1CCCC1c1ccsc1` (stereo not given), the Percent Effect in test [1] was -1.34%; in test [2], -0.403%.

`CN(C)[C@@H]1CCN(C(=O)c2ccsc2)[C@H]1Cc1cnn(C)c1`: the Percent Effect in test [1] is -0.691%; in test [2] it was -4.3%.

In the case of `CCN1CCN(C(=O)CCc2c(C)noc2Cl)CC1`, the Percent Effect was found to be 0.983% in test [1] and 28.8% in test [2].

Take `CC(O)CN1CCN(Cc2csc(-c3ncccn3)n2)CC1` (stereo not given): the Percent Effect in test [1] was 2.19%; in test [2], -19.8%.

Take `CN1CCC(Oc2ccc(NC(=O)c3ccccc3Br)cc2)CC1`: the Percent Effect in test [1] was -0.921%; in test [2] it was -69.6%.

Turning to `C[S+]([O-])c1nncn1CC(=O)c1cccc(Cl)c1` (stereo not given), the Percent Effect is -0.917% in test [1] and -33.8% in test [2].

In the case of `O=C(CC1CC1)N1C[C@@H]2CCN(c3cnccn3)C[C@@H]2C1`, the Percent Effect in test [1] was -5.94%; in test [2] it was -0.992%.

For the compound `Cc1nc(CN2CCC(C(=O)O)(n3ccc(-c4ccco4)n3)CC2)co1`, the Percent Effect is -1.98% in test [1] and -9.21% in test [2].

As for `CC(C)c1nn(C)c(N2CCOCC2)c1CNC(C)c1cccs1` (stereo not given), the Percent Effect is -0.59% in test [1] and 33.2% in test [2].

As to `OC(CN1CCOCC1)c1ccc(OC(F)(F)F)cc1` (stereo not given), the figures for the Percent Effect in test [1] and in test [2] were -1.62% and 13.6%, respectively.

Take `Cc1noc(CCCC(=O)NC(C)c2cn(-c3ccccc3)nn2)n1` (stereo not given): the results for the Percent Effect in test [1] and in test [2] were -5.92% and 0.819%, respectively.

For `Cc1ccc(OCC(O)CN2CCC(Cn3cccn3)CC2)cc1` (stereo not given), the Percent Effect in test [1] was -1.46%; in test [2], -51.7%.

As for `N#Cc1cccc(S(=O)(=O)NC(=O)COc2ccc3c(c2)CCC3)c1`, the figures for the Percent Effect in test [1] and in test [2] were -0.478% and 8.82%, respectively.

In the case of `Cn1ccc(CN2CCC(NC(=O)NC3CCCCC3)CC2)cc1=O`, the Percent Effect is -0.833% in test [1] and -11.2% in test [2].

Regarding `COc1ccc(C(C(=O)O)N2CCCN(C3CCCCC3)CC2)cn1` (stereo not given), the Percent Effect in test [1] amounted to 2.16%; in test [2] it was 0.0125%.

`CC(C(=O)NCCOc1cccc(Cl)c1)n1cncn1` (stereo not given): the Percent Effect was 4.65% in test [1] and -10.9% in test [2].

For `CC(C)c1nn(C)c(N(C)C)c1CNCc1ccccc1CN(C)C`, the Percent Effect in test [1] is -0.745%; in test [2], 23.7%.

For `Cn1cc(CN2CCC3(CCCN3S(C)(=O)=O)CC2)cn1`, the values for the Percent Effect in test [1] and in test [2] were 5.38% and 4.5%, respectively.

Consider `O=C(Cc1ccc2c(c1)OCCO2)N1CCCC(n2cccn2)C1` (stereo not given), for which the Percent Effect in test [1] is -1.07%; in test [2], 10.8%.

For `Cc1nc(-c2ccsc2)ccc1C(=O)NCCC(=O)N1CCCC1`, the results for the Percent Effect in test [1] and in test [2] were 0.0333% and -18.4%, respectively.

As to `O=C1N(c2ccccc2)Cc2nc(=O)[nH]n21`, the Percent Effect was -0.29% in test [1] and -29.1% in test [2].

Take `CCn1nccc1CNC(=O)NC1CCCCC1`: the figures for the Percent Effect in test [1] and in test [2] were 11.6% and -68.7%, respectively.

Turning to `COCCN1C[C@H]2[C@@H](C1)N(Cc1ccc(C)o1)CC[C@H]2OC`, the Percent Effect was -3.26% in test [1] and -28.9% in test [2].

Regarding `CN(C)CCOCC1CN(C(=O)[C@H]2CCCO2)Cc2ccnn2C1` (stereo not given in full), the Percent Effect in test [1] was 0.379%; in test [2], -15.2%.

As to `CCn1cc(CN2CCc3nc(N4CCOCC4)nc(O)c3CC2)cn1`, the Percent Effect in test [1] was -1.83%; in test [2], -19.4%.

Consider `O=C(NCCOc1ccc(F)c(F)c1)NCc1cccc(CO)c1`, for which the Percent Effect in test [1] is 0.257%; in test [2], -6.88%.

Consider `O=C(CC1CCCC1)NCCn1ccc(-c2ccncc2)n1`, for which the values for the Percent Effect in test [1] and in test [2] were 7.45% and 3.58%, respectively.

Consider `O=C(Cn1cc(-c2ccccc2)ncc1=O)Nc1ccncc1`, for which the Percent Effect in test [1] was 1.91%; in test [2] it was -0.041%.

Turning to `N#Cc1ccc(OCCN2CCc3c(ncn3C3CC3)C2)cc1`, the Percent Effect in test [1] was 1.24%; in test [2], -40.3%.

On to `Cn1ccnc1CN1CCN(CC(=O)NCC(F)(F)F)CC1`, for which the Percent Effect in test [1] was 1.97%; in test [2], 18.6%.

Regarding `CN(C)C(=O)C1(CCCc2ccncc2)CCCN1` (stereo not given), the Percent Effect in test [1] was -0.998%; in test [2], 11.3%.

For the compound `Cc1ccc(-c2cc(N)c(=O)n(CC(=O)NC3CCCCC3)n2)s1`, the Percent Effect in test [1] amounted to 1.95%; in test [2] it was 13.1%.

Turning to `Cc1cc(C)n(C2CCCN(C(=O)c3ccc(F)cc3F)C2)n1` (stereo not given), the Percent Effect is 7.84% in test [1] and -0.315% in test [2].

Take `CNS(=O)(=O)Cc1ccc(CNc2cncc(-n3cccn3)n2)cc1`: the results for the Percent Effect in test [1] and in test [2] were -0.637% and -15.6%, respectively.
